Results on five molecules are retold here after ChEMBL document CHEMBL2218924, “A broad activity screen in support of a chemogenomic map for kinase signalling research and drug discovery” (Biochem J, 2013).

As a reminder, the residual activity is the signal under treatment as a percentage of the control signal.

The target of assay [1] is T1, Inhibitor of nuclear factor kappa-B kinase subunit alpha (Homo sapiens) (UniProt O15111).
T1 sequence (whole entry): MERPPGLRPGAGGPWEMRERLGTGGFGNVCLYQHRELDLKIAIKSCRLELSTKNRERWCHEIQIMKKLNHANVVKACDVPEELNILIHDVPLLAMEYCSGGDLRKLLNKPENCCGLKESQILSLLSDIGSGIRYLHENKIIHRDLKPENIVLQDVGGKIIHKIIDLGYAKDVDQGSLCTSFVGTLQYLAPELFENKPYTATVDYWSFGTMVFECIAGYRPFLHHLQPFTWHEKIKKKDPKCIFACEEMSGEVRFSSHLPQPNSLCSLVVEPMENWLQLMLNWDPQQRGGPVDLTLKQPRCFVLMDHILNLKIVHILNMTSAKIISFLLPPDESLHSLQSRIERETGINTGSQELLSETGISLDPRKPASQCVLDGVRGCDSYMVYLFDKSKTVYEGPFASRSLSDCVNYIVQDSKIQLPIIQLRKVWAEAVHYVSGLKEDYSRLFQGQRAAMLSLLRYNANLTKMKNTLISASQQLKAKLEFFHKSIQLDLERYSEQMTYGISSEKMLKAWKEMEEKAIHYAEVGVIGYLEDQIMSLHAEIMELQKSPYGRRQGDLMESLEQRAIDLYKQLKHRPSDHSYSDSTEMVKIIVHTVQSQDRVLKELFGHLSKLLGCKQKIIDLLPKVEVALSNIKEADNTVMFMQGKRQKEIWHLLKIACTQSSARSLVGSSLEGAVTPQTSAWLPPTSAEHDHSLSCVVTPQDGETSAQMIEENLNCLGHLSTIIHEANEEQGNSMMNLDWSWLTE
The settings on record: at 1 µM.

Assay [2] deals with T1, Inhibitor of nuclear factor kappa-B kinase subunit alpha (Homo sapiens). To be noted: at 10 µM.
Assay [3] addresses T2, Inhibitor of nuclear factor kappa-B kinase subunit beta (Homo sapiens) (UniProt O14920).
T2 sequence (whole entry): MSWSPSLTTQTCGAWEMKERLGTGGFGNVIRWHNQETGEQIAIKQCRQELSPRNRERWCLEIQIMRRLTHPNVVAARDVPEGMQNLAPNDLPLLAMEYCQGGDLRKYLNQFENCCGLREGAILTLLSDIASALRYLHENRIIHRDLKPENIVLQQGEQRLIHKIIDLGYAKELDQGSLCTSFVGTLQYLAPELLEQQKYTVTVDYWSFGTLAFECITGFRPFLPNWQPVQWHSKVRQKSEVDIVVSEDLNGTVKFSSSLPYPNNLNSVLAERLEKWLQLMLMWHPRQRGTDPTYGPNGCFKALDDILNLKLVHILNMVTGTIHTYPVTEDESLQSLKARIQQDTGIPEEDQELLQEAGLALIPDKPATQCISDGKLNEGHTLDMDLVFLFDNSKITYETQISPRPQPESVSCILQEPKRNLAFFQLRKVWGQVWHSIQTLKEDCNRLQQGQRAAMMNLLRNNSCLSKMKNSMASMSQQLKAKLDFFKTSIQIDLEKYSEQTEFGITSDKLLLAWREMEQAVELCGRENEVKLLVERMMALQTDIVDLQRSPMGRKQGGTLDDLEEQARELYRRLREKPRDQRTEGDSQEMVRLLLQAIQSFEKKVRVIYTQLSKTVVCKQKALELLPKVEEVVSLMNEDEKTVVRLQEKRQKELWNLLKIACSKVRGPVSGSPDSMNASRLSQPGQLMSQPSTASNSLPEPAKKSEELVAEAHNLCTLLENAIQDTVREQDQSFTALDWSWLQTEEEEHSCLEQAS
The settings on record: at 10 µM.

The target of assay [4] is Insulin receptor (Homo sapiens) (UniProt P06213). To be noted: at 10 µM.
The target is the same in assay [5]. To be noted: at 1 µM.
Assay [6] shares this target. The settings on record: at 10 µM. The source holds these as a separate data set.
Assay [7] deals with Interleukin-1 receptor-associated kinase 1 (Homo sapiens) (UniProt P51617). The settings on record: at 1 µM.
Assay [8] has the same target. The settings on record: at 10 µM.
In assay [9] the target is T3, Interleukin-1 receptor-associated kinase 4 (Homo sapiens) (UniProt Q9NWZ3).
T3 sequence (whole entry): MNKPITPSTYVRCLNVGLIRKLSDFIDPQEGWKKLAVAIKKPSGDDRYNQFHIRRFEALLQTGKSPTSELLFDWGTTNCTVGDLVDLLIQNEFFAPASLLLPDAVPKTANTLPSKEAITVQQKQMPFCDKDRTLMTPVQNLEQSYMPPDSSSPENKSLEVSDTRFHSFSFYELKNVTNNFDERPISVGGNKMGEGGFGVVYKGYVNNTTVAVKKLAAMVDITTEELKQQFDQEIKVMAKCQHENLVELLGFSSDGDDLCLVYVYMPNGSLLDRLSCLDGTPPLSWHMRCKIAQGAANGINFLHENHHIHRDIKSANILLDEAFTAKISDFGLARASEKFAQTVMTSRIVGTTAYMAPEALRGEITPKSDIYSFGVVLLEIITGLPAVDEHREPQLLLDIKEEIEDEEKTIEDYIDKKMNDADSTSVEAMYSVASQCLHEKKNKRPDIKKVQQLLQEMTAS
The settings on record: at 10 µM.

Assay [10] has as its target Insulin receptor-related protein (Homo sapiens) (UniProt P14616). The settings on record: at 1 µM.
Assay [11] shares this target. To be noted: at 10 µM.
The target in assay [12] is T4, Tyrosine-protein kinase ITK/TSK (Homo sapiens) (UniProt Q08881).
T4 sequence (whole entry): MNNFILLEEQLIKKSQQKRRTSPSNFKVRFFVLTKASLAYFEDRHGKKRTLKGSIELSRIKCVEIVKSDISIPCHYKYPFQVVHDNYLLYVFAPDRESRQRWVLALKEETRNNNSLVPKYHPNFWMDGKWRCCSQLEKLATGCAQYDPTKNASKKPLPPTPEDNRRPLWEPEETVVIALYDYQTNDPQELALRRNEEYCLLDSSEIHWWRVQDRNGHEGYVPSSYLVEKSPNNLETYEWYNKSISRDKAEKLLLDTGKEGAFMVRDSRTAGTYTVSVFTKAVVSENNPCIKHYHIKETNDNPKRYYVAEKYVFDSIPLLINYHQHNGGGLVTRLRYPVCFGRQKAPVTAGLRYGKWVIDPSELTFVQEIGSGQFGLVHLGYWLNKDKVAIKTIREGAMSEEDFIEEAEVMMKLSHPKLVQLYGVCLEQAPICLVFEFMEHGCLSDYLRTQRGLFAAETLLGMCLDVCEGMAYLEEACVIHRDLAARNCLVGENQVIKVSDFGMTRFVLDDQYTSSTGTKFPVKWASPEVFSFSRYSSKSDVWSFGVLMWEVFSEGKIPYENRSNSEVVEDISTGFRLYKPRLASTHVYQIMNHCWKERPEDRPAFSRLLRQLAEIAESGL
To be noted: at 1 µM.

Assay [13] deals with T4, Tyrosine-protein kinase ITK/TSK (Homo sapiens). To be noted: at 10 µM.
For assay [14], the target named is Tyrosine-protein kinase JAK2 (Homo sapiens) (UniProt O60674). The settings on record: at 1 µM.
Assay [15] shares this target. The settings on record: at 10 µM.
The target of assay [16] is T5, Tyrosine-protein kinase JAK3 (Homo sapiens) (UniProt P52333).
T5 sequence (whole entry): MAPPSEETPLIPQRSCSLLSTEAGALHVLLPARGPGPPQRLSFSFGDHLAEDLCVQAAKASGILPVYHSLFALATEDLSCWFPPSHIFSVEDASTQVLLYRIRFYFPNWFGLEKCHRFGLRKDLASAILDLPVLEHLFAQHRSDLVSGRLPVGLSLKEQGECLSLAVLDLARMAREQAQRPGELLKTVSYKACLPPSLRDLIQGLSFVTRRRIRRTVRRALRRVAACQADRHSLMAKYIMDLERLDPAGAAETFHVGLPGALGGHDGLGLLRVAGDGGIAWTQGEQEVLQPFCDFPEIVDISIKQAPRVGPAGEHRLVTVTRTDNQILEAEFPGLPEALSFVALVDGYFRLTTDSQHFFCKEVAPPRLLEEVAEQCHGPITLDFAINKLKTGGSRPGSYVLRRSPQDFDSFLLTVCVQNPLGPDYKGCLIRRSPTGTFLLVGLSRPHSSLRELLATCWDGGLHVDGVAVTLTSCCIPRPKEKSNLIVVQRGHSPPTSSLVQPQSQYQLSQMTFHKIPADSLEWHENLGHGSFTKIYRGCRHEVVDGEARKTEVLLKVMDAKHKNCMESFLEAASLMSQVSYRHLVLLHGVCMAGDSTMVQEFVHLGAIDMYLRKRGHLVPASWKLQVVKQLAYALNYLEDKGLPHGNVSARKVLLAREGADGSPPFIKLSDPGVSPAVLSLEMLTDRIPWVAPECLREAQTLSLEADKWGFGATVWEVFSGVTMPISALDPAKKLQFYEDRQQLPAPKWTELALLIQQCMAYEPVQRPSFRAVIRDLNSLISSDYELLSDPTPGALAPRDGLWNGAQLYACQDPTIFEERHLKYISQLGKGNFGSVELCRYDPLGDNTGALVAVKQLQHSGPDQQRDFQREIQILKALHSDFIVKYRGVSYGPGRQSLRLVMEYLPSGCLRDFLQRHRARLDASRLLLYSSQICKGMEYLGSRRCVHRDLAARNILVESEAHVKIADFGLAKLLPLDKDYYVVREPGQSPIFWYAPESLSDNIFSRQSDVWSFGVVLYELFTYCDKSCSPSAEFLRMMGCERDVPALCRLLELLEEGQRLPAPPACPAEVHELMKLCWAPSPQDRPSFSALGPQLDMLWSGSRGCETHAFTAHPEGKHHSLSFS
To be noted: at 1 µM.

The target in assay [17] is T5, Tyrosine-protein kinase JAK3 (Homo sapiens). The settings on record: at 10 µM.
In assay [18] the target is T3, Interleukin-1 receptor-associated kinase 4 (Homo sapiens). The settings on record: at 1 µM.
Assay [19] concerns the target T2, Inhibitor of nuclear factor kappa-B kinase subunit beta (Homo sapiens). To be noted: at 1 µM.
Assay [20] deals with Insulin receptor (Homo sapiens) (UniProt P06213). The settings on record: at 1 µM. This is another data set of the same source.

Insulin receptor (Homo sapiens), sequence (P06213 28-758 limits assumed): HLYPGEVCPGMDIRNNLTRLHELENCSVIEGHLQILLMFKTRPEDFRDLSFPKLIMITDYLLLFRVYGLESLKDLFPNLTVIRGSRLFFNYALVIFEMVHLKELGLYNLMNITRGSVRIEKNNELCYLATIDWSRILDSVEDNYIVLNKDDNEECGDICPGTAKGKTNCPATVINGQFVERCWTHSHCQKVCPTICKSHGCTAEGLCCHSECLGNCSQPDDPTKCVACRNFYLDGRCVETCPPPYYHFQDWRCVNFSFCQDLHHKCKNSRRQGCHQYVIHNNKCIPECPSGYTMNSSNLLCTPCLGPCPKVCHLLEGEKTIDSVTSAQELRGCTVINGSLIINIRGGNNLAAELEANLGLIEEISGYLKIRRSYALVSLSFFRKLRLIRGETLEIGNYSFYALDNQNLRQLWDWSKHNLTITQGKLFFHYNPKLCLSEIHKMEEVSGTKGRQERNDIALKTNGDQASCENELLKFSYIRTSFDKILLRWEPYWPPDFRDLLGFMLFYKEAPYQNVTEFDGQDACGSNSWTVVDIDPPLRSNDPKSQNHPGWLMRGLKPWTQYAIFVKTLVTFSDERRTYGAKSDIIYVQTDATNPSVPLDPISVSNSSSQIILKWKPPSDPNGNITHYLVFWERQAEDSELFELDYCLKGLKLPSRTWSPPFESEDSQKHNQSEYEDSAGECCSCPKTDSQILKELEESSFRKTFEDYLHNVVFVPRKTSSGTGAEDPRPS
Insulin receptor (Homo sapiens), sequence (P06213 763-1382 limits assumed): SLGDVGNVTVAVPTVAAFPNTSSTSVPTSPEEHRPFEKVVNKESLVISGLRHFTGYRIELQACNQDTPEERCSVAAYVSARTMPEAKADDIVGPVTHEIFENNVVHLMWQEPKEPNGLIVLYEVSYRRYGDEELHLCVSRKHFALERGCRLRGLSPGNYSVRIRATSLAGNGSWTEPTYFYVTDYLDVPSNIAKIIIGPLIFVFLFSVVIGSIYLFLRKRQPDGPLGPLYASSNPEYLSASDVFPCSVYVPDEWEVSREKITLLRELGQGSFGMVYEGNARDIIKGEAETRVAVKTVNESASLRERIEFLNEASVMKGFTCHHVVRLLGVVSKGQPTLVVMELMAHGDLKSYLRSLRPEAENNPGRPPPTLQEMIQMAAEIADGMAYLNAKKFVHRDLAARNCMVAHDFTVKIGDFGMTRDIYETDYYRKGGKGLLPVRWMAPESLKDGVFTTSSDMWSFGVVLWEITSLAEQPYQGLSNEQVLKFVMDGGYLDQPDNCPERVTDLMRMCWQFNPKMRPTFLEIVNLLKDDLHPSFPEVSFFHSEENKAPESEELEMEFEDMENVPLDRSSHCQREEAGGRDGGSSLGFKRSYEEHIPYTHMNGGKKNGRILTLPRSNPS
Interleukin-1 receptor-associated kinase 1 (Homo sapiens), sequence (P51617 whole entry, looked up): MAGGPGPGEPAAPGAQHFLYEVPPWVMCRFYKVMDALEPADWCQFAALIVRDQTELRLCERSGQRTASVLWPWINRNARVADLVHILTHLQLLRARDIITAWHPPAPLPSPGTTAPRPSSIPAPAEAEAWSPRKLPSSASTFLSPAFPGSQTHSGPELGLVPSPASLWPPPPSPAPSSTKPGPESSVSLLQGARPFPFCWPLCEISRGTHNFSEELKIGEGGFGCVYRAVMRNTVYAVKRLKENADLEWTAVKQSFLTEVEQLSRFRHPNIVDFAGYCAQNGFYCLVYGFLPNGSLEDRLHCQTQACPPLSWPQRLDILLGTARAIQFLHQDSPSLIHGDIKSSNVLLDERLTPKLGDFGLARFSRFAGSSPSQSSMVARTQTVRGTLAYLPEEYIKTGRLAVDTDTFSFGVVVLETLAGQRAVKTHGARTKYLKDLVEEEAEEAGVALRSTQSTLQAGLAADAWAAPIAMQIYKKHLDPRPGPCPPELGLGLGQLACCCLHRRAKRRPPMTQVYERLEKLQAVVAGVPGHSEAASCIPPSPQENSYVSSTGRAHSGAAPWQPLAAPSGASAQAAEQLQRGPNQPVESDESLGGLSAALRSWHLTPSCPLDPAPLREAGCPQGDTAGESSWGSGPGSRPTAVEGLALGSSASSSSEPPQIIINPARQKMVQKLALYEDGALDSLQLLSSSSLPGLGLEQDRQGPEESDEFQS
Tyrosine-protein kinase JAK2 (Homo sapiens), sequence (O60674 whole entry): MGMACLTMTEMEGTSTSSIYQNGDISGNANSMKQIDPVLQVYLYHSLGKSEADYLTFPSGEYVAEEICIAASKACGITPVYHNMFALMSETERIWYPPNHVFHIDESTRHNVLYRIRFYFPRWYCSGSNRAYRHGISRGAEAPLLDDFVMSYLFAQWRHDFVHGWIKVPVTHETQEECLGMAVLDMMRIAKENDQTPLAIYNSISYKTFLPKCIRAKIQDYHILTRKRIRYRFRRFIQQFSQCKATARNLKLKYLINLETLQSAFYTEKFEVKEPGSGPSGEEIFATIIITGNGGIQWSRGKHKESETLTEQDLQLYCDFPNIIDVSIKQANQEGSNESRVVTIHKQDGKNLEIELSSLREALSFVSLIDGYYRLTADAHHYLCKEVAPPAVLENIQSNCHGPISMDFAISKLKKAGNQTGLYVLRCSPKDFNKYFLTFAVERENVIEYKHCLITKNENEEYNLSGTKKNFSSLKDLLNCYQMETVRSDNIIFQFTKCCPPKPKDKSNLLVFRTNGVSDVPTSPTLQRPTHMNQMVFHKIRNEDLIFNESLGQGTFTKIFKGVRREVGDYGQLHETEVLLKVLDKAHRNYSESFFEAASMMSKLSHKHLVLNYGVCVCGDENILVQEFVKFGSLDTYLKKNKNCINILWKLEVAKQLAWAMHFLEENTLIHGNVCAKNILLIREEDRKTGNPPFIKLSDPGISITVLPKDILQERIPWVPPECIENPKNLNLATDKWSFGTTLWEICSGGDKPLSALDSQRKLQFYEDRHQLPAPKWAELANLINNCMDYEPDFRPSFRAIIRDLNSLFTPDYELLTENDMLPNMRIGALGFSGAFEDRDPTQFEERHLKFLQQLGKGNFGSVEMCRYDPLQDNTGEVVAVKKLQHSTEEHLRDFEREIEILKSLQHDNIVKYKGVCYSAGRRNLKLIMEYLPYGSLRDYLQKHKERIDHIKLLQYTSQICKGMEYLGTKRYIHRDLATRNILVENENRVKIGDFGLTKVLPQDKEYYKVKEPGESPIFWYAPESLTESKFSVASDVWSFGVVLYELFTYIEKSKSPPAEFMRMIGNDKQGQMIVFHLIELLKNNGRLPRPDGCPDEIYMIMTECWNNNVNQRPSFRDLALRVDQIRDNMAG
Insulin receptor-related protein (Homo sapiens), sequence (P14616 27-742 limits assumed): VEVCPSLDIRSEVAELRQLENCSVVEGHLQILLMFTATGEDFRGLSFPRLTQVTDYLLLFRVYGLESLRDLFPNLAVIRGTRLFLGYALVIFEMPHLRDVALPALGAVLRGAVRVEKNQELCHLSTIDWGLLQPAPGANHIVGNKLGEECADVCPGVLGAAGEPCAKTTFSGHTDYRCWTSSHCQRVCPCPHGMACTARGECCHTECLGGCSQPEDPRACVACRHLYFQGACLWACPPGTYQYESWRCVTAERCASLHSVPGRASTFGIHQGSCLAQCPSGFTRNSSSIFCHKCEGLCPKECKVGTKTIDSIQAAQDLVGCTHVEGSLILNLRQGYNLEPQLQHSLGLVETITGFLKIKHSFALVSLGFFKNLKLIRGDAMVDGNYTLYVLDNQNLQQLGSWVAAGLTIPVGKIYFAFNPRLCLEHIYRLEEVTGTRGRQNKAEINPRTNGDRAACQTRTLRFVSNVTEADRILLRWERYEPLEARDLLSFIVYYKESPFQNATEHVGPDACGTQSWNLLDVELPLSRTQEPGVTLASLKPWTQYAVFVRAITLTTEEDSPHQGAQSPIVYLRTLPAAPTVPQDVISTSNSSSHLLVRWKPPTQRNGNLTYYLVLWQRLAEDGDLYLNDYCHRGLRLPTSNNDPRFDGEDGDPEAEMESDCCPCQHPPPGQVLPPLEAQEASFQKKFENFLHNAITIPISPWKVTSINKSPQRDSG
Insulin receptor-related protein (Homo sapiens), sequence (P14616 747-1297 limits assumed): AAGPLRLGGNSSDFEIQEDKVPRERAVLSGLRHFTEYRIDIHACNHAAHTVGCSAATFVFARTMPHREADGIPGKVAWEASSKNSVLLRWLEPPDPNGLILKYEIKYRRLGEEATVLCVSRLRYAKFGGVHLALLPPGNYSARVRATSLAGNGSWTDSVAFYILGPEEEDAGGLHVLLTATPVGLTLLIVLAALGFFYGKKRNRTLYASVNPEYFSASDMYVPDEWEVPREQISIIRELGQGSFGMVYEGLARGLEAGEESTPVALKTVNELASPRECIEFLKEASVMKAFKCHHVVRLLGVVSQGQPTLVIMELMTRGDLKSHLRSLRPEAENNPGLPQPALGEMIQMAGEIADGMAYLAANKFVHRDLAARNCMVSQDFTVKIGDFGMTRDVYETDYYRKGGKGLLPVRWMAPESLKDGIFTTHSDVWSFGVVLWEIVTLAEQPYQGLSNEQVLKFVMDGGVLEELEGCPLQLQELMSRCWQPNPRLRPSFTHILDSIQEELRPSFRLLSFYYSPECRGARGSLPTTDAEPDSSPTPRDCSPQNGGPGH

For the molecule `COc1ccc2c(c[n+](C)c3c4cc5c(cc4ccc23)OCO5)c1OC`, the residual activity was 97% in assay [1]; 83% in [2]; 84% in [3]; 130% in assay [4]; 99% in assay [5]; 84% in [6]. Besides, the residual activity worked out at 96% in [7]; 83% in assay [8]; 83% in [9]; 130% in [10]; 76% in [11]; 99% in assay [12]. In addition, the residual activity in assay [13] came to 91%; in [14], 80%; in assay [15], 121%; in [16], 91%; in assay [17] it was 67%.
In the case of `N/C(=N\[N+](=O)[O-])N/N=C\c1ccc(-c2cccc([N+](=O)[O-])c2)o1`, the residual activity was determined as 99% in [3]; 100% in assay [18]; 85% in assay [9]; 86% in [14]; 85% in assay [15].
Turning to `O=C1c2ccccc2-c2nc3nnnn3nc21`, the residual activity in assay [19] was found to be 111%; in [3] it was 81%; in assay [20], 121%; in assay [4] it was 102%; in assay [5], 104%; in [6] it was 109%. Moreover, the residual activity came out at 109% in assay [7]; 103% in assay [8]; 129% in assay [18]; 108% in assay [9]; 111% in assay [14]; 103% in [16].
As for `COc1cc(OC)c(/C=C2\C(=O)Nc3ccccc32)c(OC)c1`, the residual activity in assay [20] was found to be 82%; in [4] it was 86%; in assay [5], 98%; in assay [6], 91%; in [7], 100%; in [8] it was 103%. The residual activity was 81% in assay [18]; 75% in assay [9]; 101% in [10]; 98% in [11]; 101% in assay [12]; 93% in [13]. The figures for the residual activity in assay [15], in assay [16] and in assay [17] were 94%, 105% and 100%, respectively.
As to `O=[N+]([O-])/C=C/c1ccc2c(c1)OCO2`, the residual activity in assay [1] was determined as 91%; in [2], 94%; in [19], 98%; in [3], 95%; in assay [20], 117%; in [4] it was 85%. Also, the residual activity in [5] was 96%; in assay [6], 102%; in [7] it was 95%; in assay [8], 83%; in [18] it was 116%; in [9], 107%. Also, the residual activity in assay [10] came to 106%; in assay [11], 82%; in [12], 105%; in assay [13] it was 100%; in assay [14], 73%; in [15], 118%. The residual activity in assay [16] worked out at 114%; in assay [17] it was 108%.
